Bioassay records as filed in PubChem.
This is a sample that favours compounds with a hit; in the whole collection about 21% have one here.
CYP2C9 act = human CYP2C9 activators, primary screen, biochemical, luminescence; actives 1.4% (n = 96,000); AID 1024, 2008; activation factor at 5 µM; recombinant CYP2C9, luciferin-H conversion; stronger effect = higher value; factor 1 = untreated enzyme, 0 = blocked; Cytochrome P450 2C9 (Homo sapiens), P11712;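 active means activation factor of 2 or more for CYP2C9 at a 5 µM dose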
Target sequence (P11712 whole entry, looked up): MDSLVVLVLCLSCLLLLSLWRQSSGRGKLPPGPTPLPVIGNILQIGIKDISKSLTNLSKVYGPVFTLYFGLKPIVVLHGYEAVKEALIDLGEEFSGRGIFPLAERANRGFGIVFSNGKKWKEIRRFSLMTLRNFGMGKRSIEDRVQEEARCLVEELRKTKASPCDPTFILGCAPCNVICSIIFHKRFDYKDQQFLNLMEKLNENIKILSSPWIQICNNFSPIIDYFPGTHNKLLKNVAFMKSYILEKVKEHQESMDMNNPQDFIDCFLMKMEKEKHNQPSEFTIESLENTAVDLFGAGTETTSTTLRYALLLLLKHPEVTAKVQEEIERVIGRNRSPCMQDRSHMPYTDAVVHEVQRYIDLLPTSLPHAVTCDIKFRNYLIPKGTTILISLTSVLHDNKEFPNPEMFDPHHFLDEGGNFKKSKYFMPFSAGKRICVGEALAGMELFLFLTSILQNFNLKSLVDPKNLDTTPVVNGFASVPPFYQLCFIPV
MRP1 act = H69AR viability gain despite doxorubicin, primary screen, MRP-1 activator project, H69AR cells, CellTiter-Glo | viability rescue | viability increase, % at 10 µM | actives 0.61% (n = 140,000) | AID 799, 2007;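 active means viability gain under doxorubicin at or above a set limit, the compound median plus 3 SD, cut at about 4.7% in these data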;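 further: MRP-1 overexpressing cells given doxorubicin 25 µM after compound pretreatment; 18-22 h compound pretreatment then 72 h with doxorubicin before readout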
MRP reversal = reversal of MRP1-mediated doxorubicin resistance, primary screen, H69AR cells, doxorubicin co-treatment | AID 602, 2007 | H69AR cells + 2 uM doxorubicin, CellTiter-Glo, 72 h | actives 0.04% (n = 85,000) | differential viability (reversal), % at 10 µM;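 active means viability drop by adding the cancer drug above about 55%, with treated viability meeting a 40% cutoff, limit read from the data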;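 further: larger differential means the compound sensitizes cells more to doxorubicin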
CYP2C19 inh = blockers of cytochrome P450 2C19 activity – biochemical, luminescence, ADME assay, primary screen; AID 778, 2007; actives 21% (n = 96,000); inhibition, % at 5 µM; CYP2C19 Supersomes, luciferin-H EGE luminescence, 30 min;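 active means CYP2C19 inhibition above a set limit at 5 µM in the primary screen, cut at about 50% in these data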
CYP2C9 inhib = blockers of cytochrome P450 2C9 activity – biochemical, luminescence, ADME assay, primary screen | AID 777, 2007 | actives 20% (n = 96,000) | CYP2C9 Supersomes, luciferin-H conversion | inhibition, % at 5 µM;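 active means blocking of liver enzyme CYP2C9 beyond about 50% at 5 µM, limit read from the data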
CYP2C19 act = human CYP2C19 activators, primary screen, biochemical, luminescence; Cytochrome P450 2C19 (Homo sapiens), P33261; 96,000 tested, under 10 active; recombinant CYP2C19, luciferin-H EGE luminescence; stronger effect = higher value; 0 = fully inhibited enzyme, 1 = untreated enzyme; AID 1025, 2008; activation factor at 5 µM;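 active means activation factor of at least 2 at 5 µM in the primary screen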
A number is an active result; i = inactive; nt = no result given.

SMILES	CYP2C9 act	MRP1 act	MRP reversal	CYP2C19 inh	CYP2C9 inhib	CYP2C19 act
COc1ccc(-c2c3c(=O)n(C)c(=O)n(C)c3cn2-c2cc(OC)ccc2OC)cc1	i	i	i	i	63.2	i
CC(C)[C@H](NC(=O)c1ccccc1)C(=O)OCC(=O)N1CCCc2ccccc21	nt	i	nt	nt	nt	nt
O=c1oc2cc(O)ccc2c2ccccc12	2.2	i	i	i	i	i
CCCCOC(=O)C1=C(C)NC(=O)NC1c1ccc([N+](=O)[O-])s1 (stereo not drawn)	nt	i	nt	nt	nt	nt
CCC1(c2ccccc2)NC(=O)N(CC(=O)Nc2cccc(C#N)c2)C1=O (stereo not drawn)	i	i	i	70.9	i	i
CCOc1cc2[nH]c(=O)n(CCC(=O)N3CCN(c4ccccc4OC)CC3)c(=O)c2cc1OCC	i	i	i	i	67.2	i
CC(=O)Nc1ccc(SCC(=O)c2cc(C)n(-c3ccccc3F)c2C)cc1	nt	i	nt	nt	nt	nt
c1ccc(Cc2nc(-c3ccccn3)no2)cc1	i	i	i	i	i	i
COc1ccc(C(=O)NC(=S)NCc2cccnc2)cc1[N+](=O)[O-]	nt	i	nt	nt	nt	nt
COc1ccc(N(CC(=O)N2c3ccccc3CC2C)S(=O)(=O)c2c(C)noc2C)cc1 (stereo not drawn)	i	i	i	88.1	92.5	i
O=C(CSc1nnc(-c2ccc(S(=O)(=O)N3CCCC3)cc2)o1)NCc1ccco1	i	i	i	63.3	76.6	i
COc1cc(NS(=O)(=O)c2ccc(NC(=O)COc3ccc(C)cc3)cc2)nc(OC)n1	i	i	i	i	82	i
CC(C)c1ccccc1OCCNS(C)(=O)=O	i	i	i	51	i	i
O=C(COC(=O)CNC(=O)c1sc2ccccc2c1Cl)Nc1c(Cl)cc(Cl)cc1Cl	nt	i	nt	nt	nt	nt
Brc1ccc(-c2ccc(/C=N/Nc3nc4ccccc4[nH]3)o2)cc1	nt	i	nt	nt	nt	nt
CCOC(=O)c1sc(Nc2ccccc2)nc1C	i	i	i	i	i	i
CCCN1C[C@H](CSC)C[C@@H]2c3cccc4[nH]cc(c34)C[C@H]21	nt	i	nt	nt	nt	nt
Cn1nccc1C(=O)c1ccc(Cl)cc1	i	i	i	58.1	i	i
Cc1cc(NC(=O)CSc2ccc3c(c2)OCCO3)no1	i	i	i	57	i	i
O=C(CN(Cc1ccc2c(c1)OCO2)C(=O)c1cnsn1)NC1CCCC1	i	i	i	88	i	i
CCOC(=O)C(=CNc1cc(C)nn1-c1ccc(C)cc1)C(=O)OCC	i	i	i	i	65	i
O=C1CC(c2cccnc2)c2cc3c(cc2N1)OCO3 (stereo not drawn)	i	i	i	i	i	i
CCOC(=O)c1sc(NC(=O)CSc2nc3c(c(=O)n2-c2ccc(F)cc2)SCC3)c(C(=O)OCC)c1C	nt	i	nt	nt	nt	nt
COc1ccc(NC(=O)CSc2nc(NS(=O)(=O)c3ccccc3)cc(=O)[nH]2)cc1	i	i	i	i	i	i
S=c1[nH]nc(-c2ccc3ccccc3n2)o1	i	i	i	i	53	i
SMILES	CYP2C9 act	MRP1 act	MRP reversal	CYP2C19 inh	CYP2C9 inhib	CYP2C19 act
Cn1c(CO)cnc1SCc1ccc([N+](=O)[O-])cc1	i	i	nt	65.3	i	i
S=c1[nH]nc(CCc2ccc(Cl)cc2)o1	nt	i	nt	nt	nt	nt
O=C(NCC1CCS(=O)(=O)C1)Oc1ccccc1 (stereo not drawn)	i	i	i	i	i	i
C=CCN1CC(c2nc3ccccc3n2Cc2cccc3ccccc23)CC1=O (stereo not drawn)	i	i	i	i	60	i
CCOC(=O)c1c(NC(=O)OC)sc(C(=O)N(C)C)c1C	i	i	i	i	54	i
O=C(Nc1nc2ccccc2s1)c1cnccn1	i	i	nt	65	i	i
CCOC(=O)c1c(C)[nH]c(C)c1C(=O)COC(=O)c1cccc(C)c1O	nt	i	nt	nt	nt	nt
Cc1ccc2c(c1)N(CC(=O)c1cccc(Cl)c1)C(=O)C(C)O2 (stereo not drawn)	i	i	nt	i	i	i
CC1Nc2nc(NC(=O)C(C)(C)C)[nH]c(=O)c2N(C)C1C (stereo not drawn)	nt	i	nt	nt	nt	nt
CCC(C)NS(=O)(=O)c1ccc(NC(=O)CCC2CCCCC2)cc1 (stereo not drawn)	i	i	i	i	i	i
CCOC(=O)C1CCN(S(=O)(=O)c2cc(Cl)c(C)cc2OC)CC1	i	i	i	97.9	i	i
CCCN1CCN(CCCNC(=S)Nc2ccc(OC)cc2)CC1	nt	i	nt	nt	nt	nt
CC(=O)CSc1nnc(-c2ccncc2)n1C	i	i	nt	i	i	i
COC(=O)c1oc2ccc(Br)cc2c1NC(=O)CCN1CCOCC1	i	i	i	i	55	i
COCCCn1c(Cc2csc(Nc3cccc(Cl)c3)n2)nnc1SCC(=O)OC	i	i	i	87	80	i
Cc1ccc(SCc2nc(N)nc(Nc3ccccc3C)n2)cc1C	nt	i	nt	nt	nt	nt
O=C(c1cccc(S(=O)(=O)N2CCCC2)c1)N1CCN(c2ccccc2)CC1	i	i	i	67.3	i	i
O=C(Nc1cccc2c1CCCC2)c1ccncc1	nt	i	i	nt	nt	nt
O=C(NCc1ccc2c(c1)OCO2)C1CCCN1C(=O)Nc1ccccc1 (stereo not drawn)	i	i	i	i	i	i
CCOC(=O)c1csc(NC(=O)c2ccc(S(=O)(=O)N(CC)CC)cc2)n1	nt	i	i	nt	nt	nt
COc1ccc(C2N(c3cc(Cl)ccc3OC)C(=O)C3CCCN32)cc1OC (stereo not drawn)	2	i	i	i	i	i
CCOC(=O)C1CCN(C(=O)c2cccc(C(=O)N3CCC(C(=O)OCC)CC3)c2)CC1	i	i	i	i	i	i
Fc1ccc(CSc2nnc(-c3cnccn3)n2Cc2ccco2)cc1	i	i	i	70	77	i
CN(CC(=O)OCC(=O)NCc1ccccc1)S(=O)(=O)c1ccc(Cl)cc1	nt	i	nt	nt	nt	nt
C=CCC(C#Cc1ccccc1)[N+](C)(C)CC=C (stereo not drawn)	i	i	i	i	i	i
N#Cc1c(NC(=O)CSc2ncn[nH]2)sc2c1CCCC2	i	i	i	i	79	i
CN(C)c1nc(N)nc(CSc2ncc(Cl)cc2Cl)n1	i	i	i	64	i	i
CCn1c(Cc2ccccc2)nnc1SCC(=O)Nc1nccs1	i	i	i	i	i	i
